From PubChem BioAssay
This is a sample that favours compounds with a hit; in the whole collection about 10% have one here.
MCF10A rereplic – DNA re-replication induction in MCF 10a cells | MCF 10A DNA re-replication, Hoechst nuclear intensity, 48 h | Potency, µM (top dose mostly 46.1 µM), inactives show top-dose activity, positive = re-replication, most hits filed as activators | 350,000 tested, 2.9% active | AID 624296; note: % of control where 0% means no effect; nearly all actives have a fitted effect of over 50% in size
ELG1 repair inh – ELG1-dependent DNA repair inhibition | HEK293T ELG1-luciferase reporter, luminescence, 16 h; DNA damage induced by 5-fluorouridine | 330,000 tested, 2.3% active | Potency, µM (titrated, usually from 46.1 µM), for the others: at the highest dose activity change, negative = inhibition, actives largely listed as inhibitors; note: % is set by controls: 0 for no effect and ±100 for the full control effect; nearly all actives have a fitted effect of over 55% in size
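Overnight (16 hr) co-exposure of 2,000 cells/well to 5-fluorouridine and compound at 37 °C preceded detection. Luciferase was quantified via ONE-Glo luminescence; loss of signal denotes inhibition.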
RORg inh – inhibitors of mouse ROR gamma transcriptional activity | P51450 | Drosophila S2 Gal4-RORgamma UAS-luciferase reporter, 20 h | Potency, µM (doses to about 53.6 µM), without a hit: top-dose activity change, negative = inhibition, usual class: inhibitors | 310,000 tested, 5.4% active; note: % is set by controls: 0 for no effect and ±100 for the full control effect; nearly all actives have a fitted effect of over 60% in size
Target sequence (P51450 whole entry, looked up, the tested form may be a part): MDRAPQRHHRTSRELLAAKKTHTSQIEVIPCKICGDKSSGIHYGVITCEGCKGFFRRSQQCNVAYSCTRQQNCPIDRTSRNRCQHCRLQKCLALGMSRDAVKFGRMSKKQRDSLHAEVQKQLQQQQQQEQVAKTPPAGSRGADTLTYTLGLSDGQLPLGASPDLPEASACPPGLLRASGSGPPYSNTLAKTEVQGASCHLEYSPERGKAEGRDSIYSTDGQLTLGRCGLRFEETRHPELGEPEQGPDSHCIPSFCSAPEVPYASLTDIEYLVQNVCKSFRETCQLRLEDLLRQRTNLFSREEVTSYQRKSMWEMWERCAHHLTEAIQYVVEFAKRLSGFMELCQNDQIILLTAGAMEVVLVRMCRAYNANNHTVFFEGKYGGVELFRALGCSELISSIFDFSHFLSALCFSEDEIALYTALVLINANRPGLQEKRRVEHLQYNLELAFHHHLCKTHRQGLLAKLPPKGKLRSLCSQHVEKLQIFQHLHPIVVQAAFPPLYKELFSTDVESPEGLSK
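Schneider cells (Drosophila), stable Gal4 DBD–ROR gamma + UAS-luc; 1 hr cmpd preincubation; Cu2+ induction 700 uM final; 20 hr ambient; luminescence.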
VP16 counter – inhibits Gal4-VP16 luciferase reporter, ROR gamma counter-screen; Drosophila S2 Gal4-VP16 UAS-luciferase, luminescence, 20 h; Potency, µM (series often up to 53.6 µM), for the others: at the highest dose activity, negative = inhibition, most hits filed as inhibitors; 310,000 tested, 3.5% active; AID 2546;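 note: Gal4-VP16 expression switched on by copper sulfate through the metallothionein promoter; % is set by controls: 0 for no effect and ±100 for the full control effect; nearly all actives have a fitted effect of over 50% in size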
SW480 rerep – inducers of DNA re-replication in SW480 colon cancer cells | Potency, µM (doses to about 46.1 µM), for the others: at the highest dose re-replication activation, usual class: activators | AID 624297 | 340,000 tested, 1.8% active | SW480 DNA re-replication, Hoechst DNA content imaging, 48 h; note: % of control where 0% means no effect; nearly all actives have a fitted effect of over 55% in size
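DNA re-replication was detected as more nuclei of elevated Hoechst intensity after 48 hr exposure to compound (23 nL pinned per well of 250 cells).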
* hit, by the source's call; ? = inconclusive; . = no result shown; [ ] = dose if it differs, or a comment. Calls come from the whole dose curve; as a rule, active = well fitted curve in the direction sought with a large enough effect; inconclusive = small, poorly fitted or top-dose-only effect, or another doubt; inactive = no such curve, though single readings can be large; an effect the other way counts as inactive or inconclusive. Potency is the fitted concentration of half-maximal effect.

SMILES	MCF10A rereplic	ELG1 repair inh	RORg inh	VP16 counter	SW480 rerep
O=S(=O)(c1cccc2nsnc12)N1CCCC1	13%	?	2%	-13%	-3%
O=C(N/N=C/c1cc(Cl)cc([N+](=O)[O-])c1O)C1CC1	15%	-15%	0.63µM*	2µM*	-11%
COc1ccc(N2CC(O)=C(c3nc4ccccc4s3)C2=N)cc1	-1%	0%	-30%	4%	6%
Cc1cccc(C(=O)O/N=C/c2c(N3CCOCC3)n(C)c3ccccc23)c1	.	?	1.6µM*	3.5µM*	.
CCOC(=O)c1c(C)nc2c(c1-c1ccc(OC)cc1)C(=O)CC(C)(C)C2	?	?	25%	-5%	3%
O=C(c1cc2c(s1)-c1ccccc1S(=O)(=O)C2)N1CCN(Cc2ccccc2)CC1	6%	13µM*	?	?	-10%
CCOP1(=O)OCC2OC(n3cnc4c(N)ncnc43)C(O)C2O1 (configuration not stated)	15µM*	4%	0%	3%	-17%
O=C(Nc1ccc(Oc2cccnc2)cc1)C1CCN(Cc2cccc(Cl)c2)CC1	?	-21%	-13%	-24%	22%
O=C(NCc1ccc(F)cc1)C1CCN(S(=O)(=O)c2ccc(Br)s2)CC1	8%	-6%	?	2%	-5%
COc1ccc(C(C#N)=C2C=CC(=NO)C=C2)cc1	23µM*	-16%	?	?	?
Cc1cc(NC(=O)COc2coc(CN3CCN(c4ccc(F)cc4)CC3)cc2=O)no1	2%	-6%	.	.	-4%
O=C1OC(c2ccc(F)cc2)=C/C1=C\c1ccc(O)cc1	12%	6%	6.3µM*	?	-11%
Cc1cc2cc(C#N)c(SCC(=O)Nc3nonc3C)nc2cc1C	15µM*	?	-17%	9%	?
O=C1/C(=C/c2ccc(Cl)cc2)SC(=S)N1CCC(=O)N1CCCCC1CCO (configuration not stated)	?	-1%	-3%	-11%	?
COc1ccc(C(=O)CC(c2ccccc2)S(=O)(=O)c2ccc(C)cc2)cc1 (configuration not stated)	0%	?	-3%	1%	1%
Cc1[nH]n(-c2ccccc2)c(=O)c1N=Nc1c(Cl)cccc1Cl	-9%	5%	13µM*	?	-1%
Fc1ccccc1NC(=S)Nc1cccc2cnccc12	8%	?	0%	-4%	-4%
CC(C)(C)c1csc(NNC(=O)c2ccc(Cl)cc2)n1	?	-29%	0.45µM*	7.1µM*	?
Cc1ccc(-c2csc(N3CCN(c4cc5c(cc4Cl)nc(-c4ccncc4)n5CCN4CCCCC4)CC3)n2)cc1	-4%	-5%	8.9µM*	-25%	?
CCC1=C[C@@H]2CN(C1)Cc1c([nH]c3ccccc13)[C@@](C(=O)OC)(c1cc3c(cc1OC)N(C)[C@@H]1[C@@](O)(C(=O)OC)[C@H](OC(C)=O)[C@]4(CC)C=CCN5CC[C@]31[C@@H]54)C2	67%	.	9%	-8%	1.2µM*
O=C(c1noc2c1CCCC2)N1CCN(c2ccccc2)CC1	-2%	10%	27%	15%	-4%
FC(F)Sc1ccc(NC(=S)NCc2ccccc2)cc1	?	-20%	11µM*	?	18%
CCn1c(COc2ccccc2)nnc1SCC(=O)CC(=O)Nc1ccccc1OC	29%	4%	?	22µM*	-1%
c1ccc2c(N3CCCC3)nc(-c3ccncc3)nc2c1	-9%	?	-45%	-6%	-5%
COc1ccccc1-c1nn(-c2ccccc2)cc1C(=O)NCC(c1ccco1)N1CCCC1 (configuration not stated)	15%	-18%	.	.	-7%
C=CCCCCCCCCC(=O)OC	2%	.	-1%[10 µM]	4%	-2%
